In all, about 190,000 compounds went through this assay and about 1,300 (0.68%) were called active. Shown is part of a subset that was picked to be rich in actives. A number with no mark means an inactive call. No stated cut-off is given here; in the data, active means inhibition above about 50%; inactive means the rest.
Each molecule was assayed against Mannose-6-phosphate isomerase (Homo sapiens) (UniProt P34949) (assay: human PMI inhibitors, high substrate, primary screen, biochemical, fluorescence intensity, high mannose 6-phosphate (AID 1220)). Settings: recombinant PMI enzyme, coupled fluorescence intensity; at 20 µM; active compounds read high.
Chain of Mannose-6-phosphate isomerase (Homo sapiens) (P34949 whole entry, looked up): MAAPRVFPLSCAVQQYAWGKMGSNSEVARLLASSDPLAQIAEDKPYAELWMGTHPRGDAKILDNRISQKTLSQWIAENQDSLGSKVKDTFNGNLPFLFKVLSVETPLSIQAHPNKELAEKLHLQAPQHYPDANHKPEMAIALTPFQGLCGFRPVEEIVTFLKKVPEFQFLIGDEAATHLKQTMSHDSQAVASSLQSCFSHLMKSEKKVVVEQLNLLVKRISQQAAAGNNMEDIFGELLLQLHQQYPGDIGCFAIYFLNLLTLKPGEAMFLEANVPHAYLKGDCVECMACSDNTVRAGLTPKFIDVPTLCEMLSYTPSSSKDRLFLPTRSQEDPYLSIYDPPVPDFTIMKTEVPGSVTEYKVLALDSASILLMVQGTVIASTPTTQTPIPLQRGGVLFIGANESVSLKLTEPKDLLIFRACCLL

Point of comparison: `O=C(NC1CCCCC1)NC1CC2CCC(C1)N2C(=O)NCc1ccccc1` (centres undefined), inhibition -7.9%. Against it:
- COCc1c(C(=O)N/N=C/c2cccc3ccccc23)nnn1-c1nonc1N — lower, -11.8%
- COCc1c(C(=O)N/N=C(/C)c2ccccc2)nnn1-c1nonc1N — higher, 6.3%
- Cc1ccc(Oc2nc(-c3cccnc3)nc3ccccc23)c([N+](=O)[O-])n1 — higher, 8.5%
- CC(=O)c1ccc(Oc2nc(-c3cccnc3)nc3ccccc23)cc1 — higher, -4.3%
- Cc1cc(C(=O)C(=O)O)c(C)n1-c1ccc(Cl)c(Cl)c1 — higher, -3%
- COc1ccc(CCC(=O)N2CC(C)OC(C)C2)cc1 (centres undefined) — higher, 5.2%
- Cc1ccc(C)c(NC(=O)c2nc(-c3ccccc3)n(-c3ccccc3)n2)c1 — higher, 16.2%
- O=[N+]([O-])c1ccc(C[n+]2ccc(Cc3ccccc3)cc2)cc1 — higher, 31.5%
- O=S(=O)(c1ccccc1)N1CCN=C1SCc1ccccc1 — higher, -2.3%
- O=S(=O)(c1ccccc1)N1CCN=C1SCc1ccc(Cl)c(Cl)c1 — higher, -0.5%
- c1ccc(COc2ccc(OCCN3CCCC3)cc2)cc1 — higher, 16.3%
- Cc1cccc(NC(=O)CC2SC(=NC3CCCCC3)NC2=O)c1 (centres undefined) — higher, 7.6%
- Cc1ccc(OCc2n[nH]c(=S)n2N)cc1C — higher, 9.3%
- Nn1c(COc2ccc(Cl)cc2)n[nH]c1=S — higher, 10.2%
- CCOc1ccccc1OCCNC1CCCC1 — higher, -5%
- COCCCNC(=S)Nc1ccc(C)cc1[N+](=O)[O-] — higher, 5.7%
- CC[C@H](C)C(C(=O)N1CCN(C(=O)OC(C)(C)C)CC1)n1cc(C(Cc2ccc(O)cc2)NC(=O)OC(C)(C)C)nn1 (some centres undefined) — higher, 6.3%
- Cn1c(SCC(=O)N/N=C/C=C/c2ccco2)nc2ccccc21 — higher, 45.7%
- CC(/C=N/NC(=O)c1cc(-c2ccc(Cl)cc2)nc2ccccc12)=C\c1ccco1 — higher, 11.8%
- CC(/C=N/NC(=O)c1cc(-c2ccncc2)nc2ccccc12)=C\c1ccco1 — higher, 11.8%
- O=C(CSc1nnc(SCc2ccccc2)s1)N/N=C/C=C\c1ccco1 — lower, -23%
- Cn1c(SCC(=O)N/N=C/c2ccco2)nc2ccccc21 — higher, 3.4%
- CC(=C/c1ccco1)/C=N/NC(=O)CSc1nnc(SCc2ccc(C)cc2)s1 — higher, 49.4%
- CCc1ccc(Nc2nnc(SCC(=O)Nc3sccc3C(N)=O)s2)cc1 — higher, 11.1%
- CCOC(=O)c1ccc(NC(=S)N(CCN2CCCCCC2)Cc2cccs2)cc1 — higher, 2.9%
- COc1cc(OC)cc(C(=O)NCC2CCCO2)c1 (centres undefined) — higher, 12.6%
- Cc1ccc2nc3c(cc2c1)c(NC(=O)c1cccnc1)nn3C — higher, 13.2%
- Cc1c(C(=O)NCC2CCCO2)oc2ccc3c(c12)C(=O)CC(C)(C)O3 (centres undefined) — higher, 7.4%
- O=C(Nc1cccnc1)C1CCCN(S(=O)(=O)c2ccccc2)C1 (centres undefined) — higher, -2%
- CCOc1cc(N2CCOCC2)c(OCC)cc1NC(=O)CSc1n[nH]c(N)n1 — higher, 37.1%
- CCOc1cc(N2CCOCC2)c(OCC)cc1NC(=O)CSc1cccc[n+]1[O-] — higher, 16.7%
- CCOc1cc(N2CCOCC2)c(OCC)cc1NC(=O)CCC1CCCC1 — higher, 17.2%
- CCOc1cc(N2CCOCC2)c(OCC)cc1NC(=O)CSc1nccc(C)n1 — higher, 19.5%
- [O-][n+]1ccc(C2CC2)cc1 — higher, 7.7%
- CCN1CCN(C(c2cccs2)C(C)NC(=O)NC2CCCCC2)CC1 (centres undefined) — higher, 6%
- CCC1Sc2ccccc2N(CC(=O)NCc2ccc3c(c2)OCO3)C1=O (centres undefined) — higher, -3.8%
- O=C(COC(=O)COc1cccc(Br)c1)Nc1c(Cl)cccc1Cl — higher, 4.6%
- COc1ccc(Cn2c(N)c(C#N)c3nc4ccccc4nc32)cc1 — higher, 15.1%
- COc1ccc(NC(=O)c2ccc(Br)o2)cc1 — higher, 13.3%
- N#CC(=C=[N-])c1nc2ccccc2nc1-[n+]1ccccc1 — higher, 1.9%
- CCc1cc[n+](-c2nc3ccccc3nc2C(=C=[N-])C#N)cc1 — higher, 14.8%
- COC(=O)COC(=O)c1ccc(Oc2nc(OC)nc(N(C)C)n2)cc1 — higher, 8.1%
- O=c1oc(-c2cccs2)nc2ccc(Br)cc12 — higher, -3%
- Cc1ccc(-c2cc(C(=O)O)c3cc(Br)ccc3n2)o1 — lower, -44.6%
- N#C/C(=C/c1ccc(N2CCOCC2)o1)c1nc2ccccc2[nH]1 — higher, 38.4%
- Cc1ccc(/C(C#N)=C\c2ccc(N3CCOCC3)o2)cc1 — higher, 14.1%
- N#C/C(=C/c1ccc(N2CCOCC2)o1)c1ccc(Cl)cc1 — higher, 42.5%
- N#C/C(=C\c1ccc(N2CCOCC2)o1)c1nc2ccccc2[nH]1 — higher, 45.8%
- CC1=CCC2COC(c3ccc[n+](Cc4ccccc4)c3)C1C2 (centres undefined) — higher, 43.6%
- CCOc1ccc(N(CC(=O)N2CCCC2)S(=O)(=O)c2c(C)noc2C)cc1 — higher, 0.9%
- Cc1c(Cl)cccc1NC(=O)Nc1ccc(C(N)=O)cc1 — higher, 3.7%
- Cc1cc(/C=C2\SC(N)=NC2=O)c(C)n1-c1ccc(F)cc1 — higher, 32.4%
- Cc1cc(S(=O)(=O)n2cnc3ccccc32)c(C)cc1Cl — lower, -20.1%
- Cc1cc(C)c(S(=O)(=O)n2cnc3ccccc32)c(C)c1 — higher, -6%
- O=C1c2ccccc2C(=O)N1Cc1nc(-c2ccccc2)no1 — higher, -1.3%
- OCCCc1cn(-c2ccccc2)c2ccccc12 — lower, -13.6%
- C=CCSC1=N/C(=C\c2ccc(C)o2)C(=O)S1 — higher, 7.9%
- Cc1ccc2cc(CN(Cc3ccccc3)Cc3nnnn3C3CCCC3)c(=O)[nH]c2c1 — higher, 5.3%
- c1ccc2c(-n3cnnn3)cccc2c1 — higher, 1.3%
- c1ccc2c(-n3cccn3)cccc2c1 — higher, -0.8%
- Nc1ccc2oc(-c3cccc4ccccc34)nc2c1 — higher, 45.3%
- Cc1cc2nn(-c3cccc4ccccc34)nc2cc1NC(=O)c1cccs1 — higher, 15.2%
- Cn1nc(-c2ccc(C(=O)O)cc2)c2ccccc2c1=O — higher, -4.7%
- CCCC(=O)NC(c1ccccc1OC)c1ccc2cccnc2c1O (centres undefined) — higher, 39.5%
- Cc1cccc(NC(c2ccc(O)cc2)c2ccc3ccc(C)nc3c2O)n1 (centres undefined) — higher, 8.7%
- CCC(=O)NC(c1cccs1)c1ccc2cccnc2c1O (centres undefined) — higher, 49.8%
- Cc1cc(NC(c2cccnc2)c2ccc3cccnc3c2O)no1 (centres undefined) — higher, 40.3%
- Cc1ccnc(NC(c2cccnc2)c2ccc3cccnc3c2O)c1 (centres undefined) — higher, 18%
- CN1CCN(C(c2cccnc2)c2ccc3cccnc3c2O)CC1 (centres undefined) — higher, 39.6%
- CCOC(=O)N1CCN(S(=O)(=O)c2cccc3cccnc23)CC1 — lower, -12.8%
- Cc1ccc2ccc(C(Nc3ccccn3)c3ccccc3)c(O)c2n1 (centres undefined) — higher, 11.4%
- CCN(CC)CCCNC(=O)c1ccc2c(SCC(=O)O)c3c(nc2c1)CCC3 — lower, -9.3%
- COc1ccc(-n2c(C(C)n3nc(C)c([N+](=O)[O-])c3C)n[nH]c2=S)cc1 (centres undefined) — lower, -11.8%
- COc1ccc(NC(=O)CC2C(=O)N(CCc3ccccc3)C(=S)N2Cc2cccnc2)cc1 (centres undefined) — lower, -8.8%
- COc1ccc(CC(=O)NNC(=O)c2cccs2)cc1 — higher, -0.3%
- CC1CC(N(C(=O)c2ccco2)c2ccccc2)c2ccccc2N1 (centres undefined) — higher, 17.9%
- Oc1c(C(Nc2nccs2)c2ccc(C(F)(F)F)cc2)ccc2cccnc12 (centres undefined) — higher, 24.5%
- Oc1c(C(Nc2nc3ccccc3s2)c2ccco2)ccc2cccnc12 (centres undefined) — higher, 34.8%
- CC(C)OC(=O)c1ccc(NC(=O)c2ccco2)cc1 — higher, 6.2%

`CC(=C/c1ccco1)/C=N/NC(=O)c1nnn(-c2nonc2N)c1CN(C)C` was tested, and the inhibition was 59.6% (active).
In the case of `O=[N+]([O-])c1ncccc1Oc1nc(-c2cccnc2)nc2ccccc12`, the inhibition was 65.8% (active).
In the case of `O=S(=O)(c1ccccc1)N1CCN=C1SCc1ccc(Cl)cc1`, the inhibition was 51.5% (active).
`CC(/C=N/NC(=O)c1cc(-c2ccccc2)nc2ccccc12)=C\c1ccco1` was tested, and the inhibition was 63.2% (active).
For `CC(/C=N/NC(=O)CSc1nc2ccccc2n1C)=C\c1ccco1`, the inhibition was 58.6% (active).
With `CC(/C=N/NC(=O)CSc1nnc(SCc2ccccc2)s1)=C\c1ccco1` the inhibition was 54.7% (active).
With `CCOc1cc(N2CCOCC2)c(OCC)cc1NC(=O)CSc1ncccn1` the inhibition was 50.6% (active).
`CCOc1cc(N2CCOCC2)c(OCC)cc1NC(=O)CSc1ncn[nH]1` was tested, and the inhibition was 53% (active).
For `COc1ccc(-n2c(NC(=O)c3ccc(Br)o3)c(C#N)c3nc4ccccc4nc32)cc1`, the inhibition was 66.9% (active).
`Cc1cc[n+](-c2nc3ccccc3nc2C(=C=[N-])C#N)cc1` was tested, and the inhibition was 51.9% (active).
With `N#C/C(=C/c1ccc(N2CCOCC2)o1)c1ccc(Br)cc1` the inhibition was 50.4% (active).
`Cc1ccc2nc(/C(C#N)=C\c3ccc(N4CCOCC4)o3)[nH]c2c1` was tested, and the inhibition was 59.9% (active).
With `Cc1ccc(S(=O)(=O)n2cnc3ccccc32)c(C)c1` the inhibition was 81.3% (active).
In the case of `Nc1ccc2nn(-c3cccc4ccccc34)nc2c1`, the inhibition was 62.8% (active).
With `Cc1cc2nn(-c3cccc4ccccc34)nc2cc1N` the inhibition was 75.5% (active).
For `CCC(=O)NC(c1ccccc1OC)c1ccc2cccnc2c1O` (centres undefined), the inhibition was 50.2% (active).
In the case of `COc1cc(C(Nc2ccccn2)c2ccc3ccc(C)nc3c2O)cc(OC)c1O` (centres undefined), the inhibition was 62.2% (active).
With `COc1ccccc1NC(c1cccnc1)c1ccc2cccnc2c1O` (centres undefined) the inhibition was 51.7% (active).
With `Oc1cccc(C(Nc2nccs2)c2ccc3cccnc3c2O)c1` (centres undefined) the inhibition was 57.6% (active).
